# In all, about 5,700 compounds went through this assay and about 85 (1%) were called active. Rule as the data show it: active = p53-positive nuclei above about 36% (passing the limit was not always enough); inactive = the rest. Many of the other results were omitted from the sample, so actives are more common in it than they were.
# Legend:
# [1] = nuclear p53 accumulation, HPV+ cells – imaging, p53-positive nuclei imaging, 24 h, 48 h (AID 1508601); details: 24/48 h
# [2] = biological target: Cellular tumor antigen p53 (Homo sapiens) (UniProt P04637); experiment: as above; details: 24/48 h, stronger effect = higher value
# Cellular tumor antigen p53 (Homo sapiens), sequence (P04637 whole entry, looked up): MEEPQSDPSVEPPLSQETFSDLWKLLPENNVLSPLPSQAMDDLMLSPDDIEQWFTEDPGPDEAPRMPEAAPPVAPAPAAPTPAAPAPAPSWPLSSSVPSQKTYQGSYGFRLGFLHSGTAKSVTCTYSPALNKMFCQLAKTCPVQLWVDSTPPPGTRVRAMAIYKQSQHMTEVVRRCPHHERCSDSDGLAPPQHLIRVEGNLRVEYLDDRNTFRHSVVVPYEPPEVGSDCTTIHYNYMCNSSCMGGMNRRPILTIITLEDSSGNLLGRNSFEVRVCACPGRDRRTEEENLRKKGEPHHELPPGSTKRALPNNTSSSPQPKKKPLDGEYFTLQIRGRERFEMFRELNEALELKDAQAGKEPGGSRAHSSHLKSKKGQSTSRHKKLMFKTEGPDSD
# [3] = measured here: cell number at 24 h, Library stock concentration: 10 mM
# [4] = measured here: cell number at 48 h, Library stock concentration: 10 mM
# [5] = Library stock concentration: 10 mM
# [6] = measured here: p53 positive nuclei at 24 h, Library stock concentration: 10 mM
# [7] = measured here: cell number at 24 h, concentration not given here
# [8] = measured here: cell number at 48 h, concentration not given here
# [9] = measured here: p53 positive nuclei at 24 h, concentration not given here
# [10] = measured here: cell number at 24 h, Library stock concentration: 3.33 mM
# [11] = measured here: cell number at 48 h, Library stock concentration: 3.33 mM
# [12] = Library stock concentration: 3.33 mM
# [13] = measured here: p53 positive nuclei at 24 h, Library stock concentration: 3.33 mM
smiles,measurement,setting,value
O=C(O)c1ccccc1SC1=NS(=O)(=O)c2ccccc21,"nuclei count, normalised","[1]; measured here: cell number at 24 h, Library stock concentration: 500 nM",117%
same,"nuclei count, normalised","[1]; measured here: cell number at 24 h, Library stock concentration: 1.5 uM",119%
same,"nuclei count, normalised","[1]; measured here: cell number at 24 h, Library stock concentration: 4.6 uM",119%
same,"nuclei count, normalised","[1]; measured here: cell number at 24 h, Library stock concentration: 13.7 uM",120%
same,"nuclei count, normalised","[1]; measured here: cell number at 24 h, Library stock concentration: 41 uM",125%
same,"nuclei count, normalised","[1]; measured here: cell number at 24 h, Library stock concentration: 123 uM",126%
same,"nuclei count, normalised","[1]; measured here: cell number at 24 h, Library stock concentration: 370 uM",125%
same,"nuclei count, normalised","[1]; measured here: cell number at 24 h, Library stock concentration: 1.111 mM",119%
same,"nuclei count, normalised","[1]; measured here: cell number at 24 h, Library stock concentration: 3.333 mM",120%
same,"nuclei count, normalised",[1]; [3],112%
same,"nuclei count, normalised","[1]; measured here: cell number at 48 h, Library stock concentration: 500 nM",123%
same,"nuclei count, normalised","[1]; measured here: cell number at 48 h, Library stock concentration: 1.5 uM",121%
same,"nuclei count, normalised","[1]; measured here: cell number at 48 h, Library stock concentration: 4.6 uM",126%
same,"nuclei count, normalised","[1]; measured here: cell number at 48 h, Library stock concentration: 13.7 uM",116%
same,"nuclei count, normalised","[1]; measured here: cell number at 48 h, Library stock concentration: 41 uM",127%
same,"nuclei count, normalised","[1]; measured here: cell number at 48 h, Library stock concentration: 123 uM",121%
same,"nuclei count, normalised","[1]; measured here: cell number at 48 h, Library stock concentration: 370 uM",120%
same,"nuclei count, normalised","[1]; measured here: cell number at 48 h, Library stock concentration: 1.111 mM",117%
same,"nuclei count, normalised","[1]; measured here: cell number at 48 h, Library stock concentration: 3.333 mM",122%
same,"nuclei count, normalised",[1]; [4],111%
same,"p53-positive nuclei, normalised",[2]; Library stock concentration: 500 nM,-0.176% (inactive)
same,"p53-positive nuclei, normalised",[2]; Library stock concentration: 1.5 uM,0.0563% (inactive)
same,"p53-positive nuclei, normalised",[2]; Library stock concentration: 4.6 uM,-0.0688% (inactive)
same,"p53-positive nuclei, normalised",[2]; Library stock concentration: 13.7 uM,0.0271% (inactive)
same,"p53-positive nuclei, normalised",[2]; Library stock concentration: 41 uM,-0.248% (inactive)
same,"p53-positive nuclei, normalised",[2]; Library stock concentration: 123 uM,-0.212% (inactive)
same,"p53-positive nuclei, normalised",[2]; Library stock concentration: 370 uM,0.0436% (inactive)
same,"p53-positive nuclei, normalised",[2]; Library stock concentration: 1.111 mM,0.133% (inactive)
same,"p53-positive nuclei, normalised",[2]; Library stock concentration: 3.333 mM,-0.102% (inactive)
same,"p53-positive nuclei, normalised",[2]; [5],0.0746% (inactive)
same,"p53-positive nuclei, normalised","[2]; measured here: p53 positive nuclei at 24 h, Library stock concentration: 500 nM",-0.148%
same,"p53-positive nuclei, normalised","[2]; measured here: p53 positive nuclei at 24 h, Library stock concentration: 1.5 uM",-0.0949%
same,"p53-positive nuclei, normalised","[2]; measured here: p53 positive nuclei at 24 h, Library stock concentration: 4.6 uM",-0.0339%
same,"p53-positive nuclei, normalised","[2]; measured here: p53 positive nuclei at 24 h, Library stock concentration: 13.7 uM",-0.0316%
same,"p53-positive nuclei, normalised","[2]; measured here: p53 positive nuclei at 24 h, Library stock concentration: 41 uM",-0.148%
same,"p53-positive nuclei, normalised","[2]; measured here: p53 positive nuclei at 24 h, Library stock concentration: 123 uM",-0.148%
same,"p53-positive nuclei, normalised","[2]; measured here: p53 positive nuclei at 24 h, Library stock concentration: 370 uM",-0.0409%
same,"p53-positive nuclei, normalised","[2]; measured here: p53 positive nuclei at 24 h, Library stock concentration: 1.111 mM",-0.0917%
same,"p53-positive nuclei, normalised","[2]; measured here: p53 positive nuclei at 24 h, Library stock concentration: 3.333 mM",-0.0904%
same,"p53-positive nuclei, normalised",[2]; [6],-0.0218%
O=C(CCn1cnnn1)N1CCc2[nH]nc(-c3ccc4c(c3)OCO4)c2C1,"nuclei count, normalised",[1]; [7],107%
same,"nuclei count, normalised",[1]; [8],111%
same,"p53-positive nuclei, normalised",[2]; concentration not given here,0.266% (inactive)
same,"p53-positive nuclei, normalised",[2]; [9],0.111%
Cc1ccc([N+](=O)[O-])cc1S(=O)(=O)N(C)N=Cc1cnc2ccc(Br)cn12,"nuclei count, normalised",[1]; [10],17.7%
same,"nuclei count, normalised",[1]; [11],14.7%
same,"p53-positive nuclei, normalised",[2]; [12],14.4% (inactive)
same,"p53-positive nuclei, normalised",[2]; [13],4.1%
CCc1c2c(nc3ccc(OC(=O)N4CCC(N5CCCCC5)CC4)cc13)-c1cc3c(c(=O)n1C2)COC(=O)[C@@]3(O)CC,"nuclei count, normalised",[1]; [10],44.3%
same,"nuclei count, normalised",[1]; [11],30.6%
same,"p53-positive nuclei, normalised",[2]; [12],-0.157% (inactive)
same,"p53-positive nuclei, normalised",[2]; [13],-0.474%
CN(C)CCCn1cc(C2=C(c3c[nH]c4ccccc34)C(=O)NC2=O)c2ccccc21,"nuclei count, normalised",[1]; [10],108%
same,"nuclei count, normalised",[1]; [11],105%
same,"p53-positive nuclei, normalised",[2]; [12],0.0456% (inactive)
same,"p53-positive nuclei, normalised",[2]; [13],-0.293%
Cn1cc(C2=C(c3cn(CCCSC(=N)N)c4ccccc34)C(=O)NC2=O)c2ccccc21,"nuclei count, normalised","[1]; measured here: cell number at 24 h, Library stock concentration: 80 uM",108%
same,"nuclei count, normalised","[1]; measured here: cell number at 24 h, Library stock concentration: 400 uM",104%
same,"nuclei count, normalised","[1]; measured here: cell number at 24 h, Library stock concentration: 2 mM",97.9%
same,"nuclei count, normalised",[1]; [10],68.3%
same,"nuclei count, normalised",[1]; [3],38.8%
same,"nuclei count, normalised",[1]; [7],102%
same,"nuclei count, normalised","[1]; measured here: cell number at 48 h, Library stock concentration: 80 uM",114%
same,"nuclei count, normalised","[1]; measured here: cell number at 48 h, Library stock concentration: 400 uM",111%
same,"nuclei count, normalised","[1]; measured here: cell number at 48 h, Library stock concentration: 2 mM",98.9%
same,"nuclei count, normalised",[1]; [11],63.6%
same,"nuclei count, normalised",[1]; [4],29%
same,"nuclei count, normalised",[1]; [8],104%
same,"p53-positive nuclei, normalised",[2]; Library stock concentration: 80 uM,0.143% (inactive)
same,"p53-positive nuclei, normalised",[2]; Library stock concentration: 400 uM,-0.08% (inactive)
same,"p53-positive nuclei, normalised",[2]; Library stock concentration: 2 mM,3.66% (inactive)
same,"p53-positive nuclei, normalised",[2]; [12],23.8% (inactive)
same,"p53-positive nuclei, normalised",[2]; [5],70.5% (active)
same,"p53-positive nuclei, normalised",[2]; concentration not given here,0.319% (inactive)
same,"p53-positive nuclei, normalised","[2]; measured here: p53 positive nuclei at 24 h, Library stock concentration: 80 uM",-0.111%
same,"p53-positive nuclei, normalised","[2]; measured here: p53 positive nuclei at 24 h, Library stock concentration: 400 uM",-0.0611%
same,"p53-positive nuclei, normalised","[2]; measured here: p53 positive nuclei at 24 h, Library stock concentration: 2 mM",3.9%
same,"p53-positive nuclei, normalised",[2]; [13],33.8%
same,"p53-positive nuclei, normalised",[2]; [6],47.3%
same,"p53-positive nuclei, normalised",[2]; [9],0.487%
Cn1cc(C2=C(c3cn(CCCN)c4ccccc34)C(=O)NC2=O)c2ccccc21,"nuclei count, normalised",[1]; [7],114%
same,"nuclei count, normalised",[1]; [8],106%
same,"p53-positive nuclei, normalised",[2]; concentration not given here,0.117% (inactive)
same,"p53-positive nuclei, normalised",[2]; [9],0.12%
Cc1nsc(NC(=O)NCCC2CCCCCC2)n1,"nuclei count, normalised",[1]; [7],106%
same,"nuclei count, normalised",[1]; [8],112%
same,"p53-positive nuclei, normalised",[2]; concentration not given here,-0.14% (inactive)
same,"p53-positive nuclei, normalised",[2]; [9],-0.0933%
CC1(C)OC2C[C@H]3[C@@H]4CCC5=CC(=O)CC[C@]5(C)[C@]4(F)C(O)C[C@]3(C)[C@@]2(C(=O)CCl)O1 (stereo partly specified),"nuclei count, normalised",[1]; [10],80.9%
same,"nuclei count, normalised",[1]; [11],80.1%
same,"p53-positive nuclei, normalised",[2]; [12],-0.151% (inactive)
same,"p53-positive nuclei, normalised",[2]; [13],-0.267%
O=C1O[C@H](C(O)CO)C(O)C1O (stereo partly specified),"nuclei count, normalised",[1]; [10],110%
same,"nuclei count, normalised",[1]; [11],103%
same,"p53-positive nuclei, normalised",[2]; [12],-0.204% (inactive)
same,"p53-positive nuclei, normalised",[2]; [13],-0.283%

# From PubChem BioAssay AID1508601 (ICCB-Longwood Screening Facility, Harvard Medical School, 2020)
